Assay [1] concerns Zika virus NS2B-NS3 protease (unlinked complex). Briefly: Primary screen GU Rhodamine qHTS for Zika virus inhibitors: Unlinked NS2B-NS3 protease assay (AID 1347159). Further: nearly all actives have a fitted effect of over 60% in size. The procedure, abridged: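 Enzyme 25 nM in Tris-HCl pH 8.0 + 0.01% Tween 20; compounds up to 114 microM, 15 min RT dark; + Rhod110 substrate 1.5 microM; read t0 and 15 min; delta fluorescence → % inhibition → 4-parameter Hill fit.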
(In general: In qHTS, concentration-response curves come from the screen itself.)

Assay [2] has as its system Zika virus NS2B-NS3 protease (linked construct). Nature of the assay: Primary screen NINDS Rhodamine qHTS for Zika virus inhibitors (AID 1347160). Further: nearly all actives have a fitted effect of over 55% in size. The essentials:
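Enzyme (25 nM, linked NS2B-NS3) was preincubated 15 min with compound in 10 mM Tris-HCl pH 8.0, 0.01% Tween 20. Rhodamine110 substrate (1.5 microM) was then added and fluorescence read at start and after 15 min.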

Inconclusive results are not listed. A number with no mark means an inactive call. The source made the active and inactive calls. The call rests on the fitted dose curve; in most records, active means well fitted inhibition curve with a large enough effect; inconclusive means small, poorly fitted or top-dose-only effect; inactive means no such curve, though single readings can be large or run the other way.
On the % scale 0 is the no-effect control and ±100 the full control effect.

Consider `C=C(C)C1CC2(CO)C(=CC1=O)CCC(O)C2C` (centres undefined), for which the Potency entry in assay [1] and in assay [2] was “inactive” in each case.
Regarding `O=C(OCC12OC1C=CC(OC(=O)c1ccccc1)C2O)c1ccccc1` (centres undefined), the Potency entry in assay [1] and in assay [2] was “inactive” in each case.
With `CC(O)(CC(=O)O)CC(=O)O[C@@H]1[C@@H](O)[C@H](OCCc2ccccc2)O[C@H](CO)[C@H]1O` (some centres undefined), the Potency result in assay [1] and in assay [2] was “inactive” each time.
With `CC(C)C(C#N)O[C@@H]1O[C@H](CO[C@@H]2OC[C@](O)(CO)[C@H]2O)[C@@H](O)[C@H](O)[C@H]1O` (some centres undefined), the Potency result in assay [1] and in assay [2] was “inactive” throughout.
Regarding `C=C1[C@@H]2CC[C@@]3(C)[C@H](c4ccoc4)OC(=O)C[C@]13O[C@H]1CC(=O)C(C)(C)[C@H](CC(=O)OC)[C@]12C`, the Potency result in assay [1] and in assay [2] was “inactive” in each case.
As for `CC1(C)CCCC2(C)C3=C(C(=O)OC3O)C(O)CC12` (centres undefined), the Potency result in assay [1] and in assay [2] was “inactive” in each case.
Consider `C[C@@H]1O[C@@H](O[C@H]2[C@H](O[C@H]3CC[C@@]4(C)C(CC[C@]5(C)C4CC=C4C6CC(C)(C)CC[C@]6(C(=O)O[C@@H]6O[C@H](CO[C@@H]7O[C@H](CO)[C@@H](O[C@@H]8O[C@@H](C)[C@H](O)[C@@H](O)[C@H]8O)[C@H](O)[C@H]7O)[C@@H](O)[C@H](O)[C@H]6O)CC[C@]45C)[C@]3(C)CO)OC[C@H](O)[C@@H]2O)[C@H](O)[C@H](O)[C@H]1O` (some centres undefined), for which the activity change, negative = inhibition in assay [1] was 20.6% [at 19.1 µM]; in assay [2], 37.8% [at 10.7 µM].
As to `COC1C2=C(COC2=O)C2(C)CCCC(C)(CO)C2C1OC(=O)c1ccccc1` (centres undefined), the Potency entry in assay [1] and in assay [2] was “inactive” in each case.
As to `NC(=O)[C@H]1CCCCc2c1[nH]c1ccc(Cl)cc21`, the Potency entry in assay [1] and in assay [2] was “inactive” in each case.
Take `C[C@H]1[C@H](C)CC[C@]2(C(=O)O)CC[C@]3(C(=O)O)C(=CCC4[C@@]5(C)CC[C@H](O[C@@H]6O[C@H](C)[C@@H](O)[C@H](O)[C@H]6O)C(C)(C)C5CC[C@]43C)[C@H]12` (some centres undefined): the Potency result in assay [1] and in assay [2] was “inactive” each time.
Regarding `CC(O)C(O)/C=C/C=C/C(=O)O[C@@H]1C=C2COC(=O)[C@]2(O)[C@@]2(C)CCCC(C)(C)C12` (some centres undefined), the Potency result in assay [1] and in assay [2] was “inactive” each time.
Consider `COc1cc(C(=O)OC[C@H]2O[C@H](O[C@@]3(CO)O[C@@H](CO)[C@H](O)[C@H]3O)[C@H](O)[C@@H](O)[C@@H]2O)ccc1O`, for which the Potency entry in assay [1] and in assay [2] was “inactive” in each case.
Take `Cc1cc(C)c(S(=O)(=O)N(Cc2ccc(-c3cccc(S(C)(=O)=O)c3)cc2)Cc2ccc(C(F)(F)F)o2)c(C)c1`: the Potency entry in assay [1] and in assay [2] was “inactive” each time.
As for `COc1c(C)c(C(=O)c2ccc(N)c(C(=O)O)c2)n2ccccc12`, the Potency entry in assay [1] and in assay [2] was “inactive” in each case.
Consider `C[C@@H]1C(=O)O[C@H]2CC34[C@H]5C[C@@H](C(C)(C)C)C36[C@@H](OC(=O)[C@@H]6O)O[C@@]4(C(=O)O5)[C@]21O` (some centres undefined), for which the Potency result in assay [1] and in assay [2] was “inactive” in each case.
For `CC1CCC2C(C)(C)C(O)CCC2(C)C12Cc1c(O)cc3c(c1O2)C(N)=NC3` (centres undefined), the Potency entry in assay [1] and in assay [2] was “inactive” throughout.
In the case of `CCC(CC)n1ccc2c(C(=O)NCc3c(C)cc(C)[nH]c3=O)cc(C#N)cc21`, the Potency entry in assay [1] and in assay [2] was “inactive” in each case.
Consider `COc1cc(C/C(=C/NC(C)=O)N(CC(=O)Cc2ccccc2)C(C)=O)cc2c1OCO2`, for which the Potency result in assay [1] and in assay [2] was “inactive” in each case.
On to `COC(=O)C1=CO[C@@H](O[C@@H]2O[C@H](CO)[C@@H](O)[C@H](O)[C@H]2O)[C@@H]2[C@@H](C)[C@@H](O)C[C@H]12`, for which the Potency entry in assay [1] and in assay [2] was “inactive” each time.
As to `CC1=CC2(O)/C=C/C(C)(O)CC(O)/C=C/C(=O)OC23C(=O)NC(CC(C)C)C3C1C` (centres undefined), the Potency result in assay [1] and in assay [2] was “inactive” throughout.
On to `CN(NC(=O)CC(=O)NN(C)C(=S)c1ccccc1)C(=S)c1ccccc1`, for which the Potency result in assay [1] and in assay [2] was “inactive” in each case.
Turning to `CCOc1cc2ncc(C#N)c(Nc3ccc(OCc4ccccn4)c(Cl)c3)c2cc1NC(=O)/C=C/CN(C)C`, the Potency result in assay [1] and in assay [2] was “inactive” each time.
For `CC(C)(C)NCC(O)COc1cccc2c1CCCC2=O` (centres undefined), the Potency result in assay [1] and in assay [2] was “inactive” throughout.
Turning to `COC(=O)C1=CO[C@@H](O[C@@H]2O[C@H](CO)[C@@H](O)[C@H](O)[C@H]2O)[C@@H]2[C@@](C)(O)[C@@H](O)C[C@]12O`, the Potency result in assay [1] and in assay [2] was “inactive” throughout.
Turning to `O=C(O[C@H]1[C@@H]2C=CO[C@@H](O[C@@H]3O[C@H](CO)[C@@H](O)[C@H](O)[C@H]3O)[C@@H]2[C@@]2(CO)O[C@@H]12)c1ccc(O)c(O)c1`, the Potency result in assay [1] and in assay [2] was “inactive” throughout.
On to `COc1ccc2c(c1O)OC[C@H]1c3ccc(O)cc3O[C@@H]21`, for which the Potency entry in assay [1] and in assay [2] was “inactive” each time.
Take `C/C1=C\C[C@H](O[C@@H]2O[C@H](CO)[C@@H](O)[C@H](O)[C@H]2O)/C(C)=C/[C@H]2OC(=O)[C@H](C)[C@@H]2CC1`: the Potency entry in assay [1] and in assay [2] was “inactive” throughout.
